Hits are enriched below; roughly 3% of the tested compounds scored in any of these assays.
KKLEB tox = reduces viability of KKLEB cystic fibrosis airway cells. KKLEB CF airway cells viability, ATPlite luminescence, overnight; stronger effect = lower value; cells stimulated with P. aeruginosa culture filtrate. hit rate 0.36% among 360,000. AID 602141. activity change (cytotoxicity), % at 5 µM;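 active = corrected activity change at or below -50% at 5 µM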
Peg3 promoter = reduces Peg3 promoter-driven luciferase expression in HeLa; AID 588405; inhibition, % at 20 µM; hit rate 1.7% among 360,000; HeLa PEG-Prom luciferase reporter, luminescence, overnight;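 active = inhibition of at least 50% at 20 µM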
CF NFkB inh = cystic fibrosis NF-kB activation inhibition; KKLEB NF-kB-GFP reporter, PAF-induced, GFP fluorescence overnight; inhibition, % at 5 µM; hit rate 0.86% among 360,000;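 active = at least 50% inhibition at 5 µM, scaled per plate between neutral and stimulator controls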;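 note: PAF is a Pseudomonas aeruginosa culture filtrate used as stimulus; plate controls were PAF-stimulated DMSO wells for no effect and unstimulated DMSO wells for full effect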
ABHD5-PLIN5 inh = ABHD5-PLIN5 protein interaction inhibition; Q00G26+Q8WTS1; Split G. princeps luciferase complementation, luminescence, 4 h; inhibition, % at 4 µM; hit rate 0.78% among 360,000;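 active = inhibition above the mean inhibition across every tested compound plus 3 SD, cut at about 22% in these data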;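 note: 0% = DMSO only wells and the 100% control is not disclosed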
Target sequence (Q00G26 whole entry, looked up): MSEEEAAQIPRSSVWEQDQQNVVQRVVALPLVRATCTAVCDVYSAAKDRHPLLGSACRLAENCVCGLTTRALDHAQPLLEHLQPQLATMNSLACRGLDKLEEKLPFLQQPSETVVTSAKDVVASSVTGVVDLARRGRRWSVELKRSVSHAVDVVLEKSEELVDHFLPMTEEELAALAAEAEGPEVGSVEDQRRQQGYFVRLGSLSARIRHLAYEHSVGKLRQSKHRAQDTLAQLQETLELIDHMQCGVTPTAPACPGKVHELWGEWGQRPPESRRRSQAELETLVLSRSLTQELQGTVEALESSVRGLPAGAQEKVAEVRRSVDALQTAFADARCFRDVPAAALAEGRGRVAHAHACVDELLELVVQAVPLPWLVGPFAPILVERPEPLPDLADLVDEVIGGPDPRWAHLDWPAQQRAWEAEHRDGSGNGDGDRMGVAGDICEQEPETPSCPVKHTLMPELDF
Target sequence (Q8WTS1 whole entry, looked up): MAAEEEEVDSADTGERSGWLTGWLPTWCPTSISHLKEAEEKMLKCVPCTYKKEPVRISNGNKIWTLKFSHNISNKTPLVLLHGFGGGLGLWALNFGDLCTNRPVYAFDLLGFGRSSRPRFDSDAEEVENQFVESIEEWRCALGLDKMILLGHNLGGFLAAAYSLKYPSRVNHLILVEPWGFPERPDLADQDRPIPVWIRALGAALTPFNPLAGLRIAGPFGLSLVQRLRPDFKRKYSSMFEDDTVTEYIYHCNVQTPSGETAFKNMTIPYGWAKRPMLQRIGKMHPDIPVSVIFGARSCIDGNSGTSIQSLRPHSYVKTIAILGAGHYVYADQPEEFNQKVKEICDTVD
MITF TRPM1 inh = MITF TRPM1 promoter inhibition in SK-MEL-5 cells. SK-MEL-5 TRPM1 promoter luciferase, 24 h. inhibition, % at 12.5 µM. AID 488899. hit rate 0.83% among 330,000;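 active = mean inhibition across replicates of 60% or more, whatever share of single replicates reaches that level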
HIF-2a inh = HIF-2a inhibition; 786-0 RCC cells HIF-2a reporter, luciferase luminescence, overnight; hit rate 0.72% among 360,000; inhibition, % at 18.8 µM; AID 624352;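 active = inhibition of the luminescence signal of 40% or more relative to plate controls, in a single-dose primary screen at 18.75 µM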
Starred values were filed as active, the others as inactive; ! = a repeat was not active.

Cc1cc2nc(-c3ccco3)c(Cc3cccc(Cl)c3)n2c(C)c1Br was read as ABHD5-PLIN5 inh 26* and HIF-2a inh 2.
COc1ccc(CN=C2NN=C(c3ccc(Cl)cc3)CS2)cc1 was read as KKLEB tox -7, Peg3 promoter -39, CF NFkB inh 10, ABHD5-PLIN5 inh -11, MITF TRPM1 inh -26 and HIF-2a inh -21.
Screening CCOc1ccc(C(C#N)N2CCOCC2)cc1OC (stereo unspecified) returned KKLEB tox 8, Peg3 promoter -4, CF NFkB inh -34, ABHD5-PLIN5 inh 3, MITF TRPM1 inh -1 and HIF-2a inh 12.
Screening COCOCCn1cc(CN2CCS(=O)(=O)N(Cc3ccc(-c4ccc(Cl)cc4)cc3)C(C(C)C)C2=O)nn1 (stereo unspecified) returned KKLEB tox -7, Peg3 promoter 10, CF NFkB inh 6, ABHD5-PLIN5 inh -2 and HIF-2a inh 1.
CC1=C(/C=C/C(C)=C/C=C/C(C)=C/C(=O)O)C(C)(C)CCC1 was read as KKLEB tox -8, Peg3 promoter 12, CF NFkB inh 73*, ABHD5-PLIN5 inh -11, MITF TRPM1 inh -35 and HIF-2a inh 14.
For COc1ccc(OC)c(S(=O)(=O)N2CCN(c3ccccc3)CC2)c1 the results were KKLEB tox 13, Peg3 promoter 17, CF NFkB inh -12, ABHD5-PLIN5 inh 2, MITF TRPM1 inh -3 and HIF-2a inh 9.
C#CCOCCOCCOCCNc1nc(N2CCN(C(=O)CCCCCCCCCCNC(=O)Cn3cc(C[C@@H](C)O)nn3)CC2)nc(N2CCN(C(=O)CCCCCCCCCCNC(=O)[C@@H]([C@H](C)CC)n3cc(CCCCCN)nn3)CC2)n1 was read as KKLEB tox -40, Peg3 promoter 101*, CF NFkB inh 20, ABHD5-PLIN5 inh 55*, MITF TRPM1 inh 99* and HIF-2a inh 1.
O=C(CN(CCO)Cc1ccccc1)N1CCN(S(=O)(=O)c2ccccc2)CC1 was read as KKLEB tox 6, Peg3 promoter 2, CF NFkB inh -7, ABHD5-PLIN5 inh 0 and HIF-2a inh 1.
For O=C(O)c1cc(-c2ccco2)nc2ccc(Br)cc12 the results were KKLEB tox 7, Peg3 promoter 9, CF NFkB inh -2, ABHD5-PLIN5 inh 29*!, MITF TRPM1 inh 12 and HIF-2a inh 10.
`COc1ccc(-c2c([C@H]3[C@@H]4C=CCC[C@@]4(C)C(=O)N3Cc3ccccc3)ccc3ccccc23)cc1OC` gave KKLEB tox -18, Peg3 promoter 15, CF NFkB inh 33, ABHD5-PLIN5 inh 0, MITF TRPM1 inh 11 and HIF-2a inh 17.
CCN1CCN(Cc2ccc(NC(=O)c3cc(NC(=O)c4cnnc5ccccc45)cc(OC)c3)cc2C(F)(F)F)CC1 was read as KKLEB tox -12, Peg3 promoter 100*!, CF NFkB inh 34, ABHD5-PLIN5 inh 7 and HIF-2a inh -3.
Cc1nc(NC(=O)c2cccc(-c3cc4ccccc4oc3=O)c2)ccc1Br was read as KKLEB tox -6, Peg3 promoter 79*, CF NFkB inh 7, ABHD5-PLIN5 inh -2, MITF TRPM1 inh 7 and HIF-2a inh -55.
Screening CCCCCCc1cc2cc(S(=O)(=O)c3ccc(F)c(Cl)c3)c(=O)oc2cc1O returned KKLEB tox -72*, Peg3 promoter 49, CF NFkB inh 60*, ABHD5-PLIN5 inh 4, MITF TRPM1 inh 21 and HIF-2a inh 21.
`O=C1C=CC(=O)N1c1ccc(O)cc1` gave KKLEB tox 1, Peg3 promoter 110*, CF NFkB inh 12, ABHD5-PLIN5 inh 20, MITF TRPM1 inh 7 and HIF-2a inh -1.
Screening O=C1OCCC1Sc1nnc(-c2ccco2)o1 (stereo unspecified) returned KKLEB tox 7, Peg3 promoter 4, CF NFkB inh -2, ABHD5-PLIN5 inh -1, MITF TRPM1 inh 0 and HIF-2a inh 27.
For Cc1cccc(C)c1-n1c(C)nn(CC2CC2)c1=O the results were KKLEB tox -2, Peg3 promoter -6, CF NFkB inh 7, ABHD5-PLIN5 inh -2, MITF TRPM1 inh 4 and HIF-2a inh 6.
For CN1CCN(CC(=O)Nc2nc3c(s2)CCCC3)CC1 the results were KKLEB tox 1, Peg3 promoter -3, CF NFkB inh -3, ABHD5-PLIN5 inh 2, MITF TRPM1 inh 6 and HIF-2a inh -8.
For Cc1ccc(NC(=O)c2cc3ccccc3o2)cc1S(=O)(=O)N(C)C the results were KKLEB tox -35, Peg3 promoter -180, CF NFkB inh 1, ABHD5-PLIN5 inh -8, MITF TRPM1 inh -63 and HIF-2a inh -298.
CN(Cc1ccccc1)CC(O)COc1ccc(CNCc2ccc(Cl)s2)cc1 (stereo unspecified) was read as KKLEB tox -13, Peg3 promoter 54*, CF NFkB inh 8, ABHD5-PLIN5 inh 6, MITF TRPM1 inh 24 and HIF-2a inh 24.
For COc1ccc(NC(=O)c2ccc(NC3CC(=O)N(c4ccc(C)cc4C)C3=O)cc2)cc1 (stereo unspecified) the results were KKLEB tox -56*, Peg3 promoter 17, CF NFkB inh 50, ABHD5-PLIN5 inh -3, MITF TRPM1 inh 9 and HIF-2a inh -2.
`Cc1cc([N+](=O)[O-])ccc1NC(=O)c1ccco1` gave KKLEB tox 4, Peg3 promoter 2, CF NFkB inh -10, ABHD5-PLIN5 inh 0, MITF TRPM1 inh -3 and HIF-2a inh 10.
C#CCOCCOCCOCCNc1nc(N2CCN(C(=O)[C@H]([C@@H](C)CC)n3cc(CCCN=C(N)N)nn3)CC2)nc(N2CCN(C(=O)[C@H](CCCCN)n3cc(CCCC)nn3)CC2)n1 was read as KKLEB tox -8, Peg3 promoter -5, CF NFkB inh 17, ABHD5-PLIN5 inh 10, MITF TRPM1 inh 7 and HIF-2a inh 6.
`CCCCSc1nc(SCC(=O)NCc2ccco2)c2c3c(sc2n1)COC(C)(CC)C3` (stereo unspecified) gave KKLEB tox -13, Peg3 promoter 77*, CF NFkB inh -16, ABHD5-PLIN5 inh 11, MITF TRPM1 inh 2 and HIF-2a inh 13.
C#CCOCCOCCOCCNc1nc(N2CCN(C(=O)CCCCCCCCCCNC(=O)[C@H](CCCCN)n3cc(C[C@@H](C)CC)nn3)CC2)nc(N2CCN(C(=O)CCCCCCCCCCNC(=O)[C@H](CCCN=C(N)N)n3cc(C[C@@H](C)CC)nn3)CC2)n1 was read as KKLEB tox 0, Peg3 promoter 101*, CF NFkB inh 12, ABHD5-PLIN5 inh 63*, MITF TRPM1 inh 104* and HIF-2a inh 41*.

Screens as filed in PubChem.
